Compound activity deposited in PubChem BioAssay by National Center for Advancing Translational Sciences (NCATS).
Cycloheximide cs – counter-screen hit for Shiga toxin inhibitors, cycloheximide; cell reporter, cycloheximide protein synthesis inhibition counterscreen; max response, %; actives 12% (n = 300,000); AID 2314; in the data active means max response mostly above about 13%, no sharp cut-off; inactive means mostly below about 14%; further: read at 38.3 µM for the half of the compounds with a filed dose
FBPA Giardia inh – Giardia lamblia aldolase inhibition; A8B2U2; purified Giardia FBPA; Potency, µM (titrated, usually from 59.6 µM), hits mostly inhibitors; actives 0.71% (n = 290,000); AID 2451; further: nearly all actives have a fitted effect of over 55% in size
Target sequence (A8B2U2 whole entry, looked up): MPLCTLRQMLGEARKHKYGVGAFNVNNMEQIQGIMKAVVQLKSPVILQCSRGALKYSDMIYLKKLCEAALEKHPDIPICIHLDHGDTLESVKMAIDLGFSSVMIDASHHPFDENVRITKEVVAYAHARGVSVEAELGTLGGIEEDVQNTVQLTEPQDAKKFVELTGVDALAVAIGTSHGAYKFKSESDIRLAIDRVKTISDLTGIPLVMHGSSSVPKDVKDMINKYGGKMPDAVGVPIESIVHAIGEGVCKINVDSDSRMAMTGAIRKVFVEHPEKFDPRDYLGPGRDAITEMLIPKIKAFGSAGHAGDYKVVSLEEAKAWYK
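Giardia FBPA (40 nM reagent) was preincubated 10 min at RT with compound (up to 57.5 uM final), then substrate plus GAPDH/TPI/NAD/arsenate coupling system with diaphorase/resazurin was added; resorufin fluorescence (525/598 nm) was read after 20 min.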
Shiga inhibitor – blocks Shiga toxin action in Vero cells. AID 2315. Vero cells, Shiga toxin protein synthesis inhibition reporter. inhibition, % at 38.7 µM. actives 9.2% (n = 290,000); in the data active means inhibition mostly above about 28%, no sharp cut-off; inactive means mostly below about 43%
Pf growth 96h – P. falciparum growth inhibition at 96 hours; Potency, µM (series often up to 28.7 µM), most hits filed as inhibitors; P. falciparum luciferase reporter growth, 96 h; actives 6.9% (n = 320,000)
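Readout is luminescence from an integrated firefly luciferase in P. falciparum. Red cells, 2% hematocrit and 0.05% parasitemia final, were cultured with compound through two parasite generations (96 hours) at 37 C, 5% CO2.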
NS1 inh – inhibitors of influenza NS1 protein function; Potency, µM (doses to about 46.1 µM); actives 0.4% (n = 270,000); calls by dose curve; further: actives are rising curves; nearly all actives have a fitted effect of over 50% in size
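In this qHTS, NS1 from influenza A is expressed in budding yeast, where it slows growth. Cells are switched from glucose to 2% galactose medium (pH 6.0, -URA), treated with compound, and growth recovery is read at OD600.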
Pf growth 48h – inhibits P. falciparum growth in the first generation, 48 h. P. falciparum luciferase growth in erythrocytes, 48 h. Potency, µM (titrated, usually from 28.7 µM), hits mostly inhibitors. actives 5.9% (n = 310,000)
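A one-generation exposure of luciferase-tagged malaria parasites in RPMI 1640/Albumax erythrocyte culture, 37 C and 5% CO2. Inhibition is inferred from decreased luminescence after adding detection reagent.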
A number is an active result; – = inactive; ? = inconclusive; · = not tested or not shown; + = active, no number; [ ] = another dose, or the depositor's remark. A selection: hits, their analogues and other compounds. The true share with any hit is near 21%. Unless noted, the call rests on the fitted dose curve; in most records, active means well fitted curve in the direction sought with a large enough effect; inconclusive means small, poorly fitted or top-dose-only effect, or another doubt; inactive means no such curve, though single readings can be large; an effect the other way counts as inactive or inconclusive.

SMILES	Cycloheximide cs	FBPA Giardia inh	Shiga inhibitor	Pf growth 96h	NS1 inh	Pf growth 48h
O=C1CCCCC1Sc1nnc(-c2ccc3c(c2)OCO3)o1 (stereo not given)	–	–	–	–	·	–
CCSc1nc2c(c(=O)n1-c1ccc(F)cc1)SCC2	–	–	–	2.9µM	–	?
Cc1cc(C(=O)N2CCN(c3ccccc3)CC2)no1	–	–	–	–	–	–
COc1cc(C(=O)Nc2nccs2)c(Br)c(OC)c1OC	–	–	–	–	–	–
CCOC(=O)c1ccccc1NC(=O)CSc1nc(N)cc(=O)[nH]1	–	–	–	–	–	–
CCCC(=O)OCC(=O)c1[nH]c(C)c(C(C)=O)c1C	35	–	–	–	·	?
COCCCn1c(-c2cccc(Cl)c2)nc2c1c(=O)[nH]c(=O)n2Cc1ccccc1	–	·	–	10.4µM	–	11.7µM
C=CCNC(=O)c1ccc(CN(c2ccc(OCC)cc2)S(=O)(=O)c2ccc(C)cc2)cc1	–	–	–	–	–	7.38µM
CCn1ccc(C(=O)Nc2cccc(Cl)c2)n1	36	–	106	?	–	–
Cn1cccc1CC(=O)N/N=C/c1ccco1	–	–	–	?	–	–
S=c1nc(C2COc3ccccc3O2)[nH][nH]1 (stereo not given)	–	?	–	–	–	–
CC(C)Oc1ccc(S(=O)(=O)N2CCCCC2)cc1NC(=O)C1CCC1	·	·	·	?	·	–
O=C(C1=C[C@@H](C2CCCCC2)C[C@@H](OCCCCO)O1)N1CCN(Cc2ccc3c(c2)OCO3)CC1	–	–	–	6.6µM	–	?
Cc1ccc2c(c1)N(S(=O)(=O)c1ccc(CN3C(=O)c4cccnc4C3=O)cc1)CCO2	–	·	–	?	–	–
COc1ccc(-c2c[n+]3c(n2-c2c(C)n(C)n(-c4ccccc4)c2=O)CCCCC3)cc1	–	–	–	–	·	?
CCC(C)NC(=O)CN(c1ccc(OC)cc1)S(=O)(=O)c1ccc(NC(C)=O)cc1 (stereo not given)	–	–	–	6.6µM	–	?
CCc1ccc2ncc(S(=O)(=O)c3ccc(C)c(C)c3)c(N3CCCC3)c2c1	–	–	–	–	–	–
COc1ccc(/C=N/OCC(=O)Nc2nc3ccccc3s2)cc1OC	20.1	–	–	–	–	–
COCCN(C(=O)COC(=O)CSc1ccc(Cl)cc1)c1c(N)n(Cc2ccccc2)c(=O)[nH]c1=O	·	·	·	–	·	–
COc1cccc(CC(NC(C)=O)C(=O)NC2CCN(S(=O)(=O)c3ccc(C)cc3)CC2)c1OC (stereo not given)	–	–	–	–	–	–
CC(C)(C)NC(=O)CSc1nc2ccc(NC(=O)CSc3nnnn3Cc3ccccc3)cc2s1	–	–	–	4.7µM	–	·
CCc1cc(SC#N)ccc1N	–	–	–	?	·	?
O=C(Nc1ccc2c(c1)OCCO2)c1cc2ccccc2o1	23.7	?	87.6	–	·	–
O=C(NC1CCc2ccccc21)c1cc(COc2ccc(F)cc2Cl)on1 (stereo not given)	–	–	–	–	–	–
O=C(Cc1cccs1)Nc1ccc(Cl)cc1	17	–	+	·	–	–
SMILES	Cycloheximide cs	FBPA Giardia inh	Shiga inhibitor	Pf growth 96h	NS1 inh	Pf growth 48h
CC1=C(/C=C/C(C)=C/C=C/C(C)=C/C(=O)Oc2c(C)c(C)c3c(c2C)CC[C@@](C)(CCC[C@H](C)CCC[C@H](C)CCCC(C)C)O3)C(C)(C)CCC1	·	·	·	–	·	–
CCCCc1nc2cc(C(=O)N(C)C(C)c3ccccn3)ccc2o1 (stereo not given)	23	–	30	–	–	–
CCSc1nnc(NC(=O)c2csc(C)c2)s1	16.9	–	48.8	·	–	–
O=C(CSc1ncnc2c1oc1ccccc12)Nc1ccccc1C(F)(F)F	–	–	–	–	–	–
C=CCNC(=O)NC(=O)COC(=O)c1nc2nccc(C)n2n1	–	–	–	–	·	–
CCCCc1ccc(NC(=S)N2CCN(c3ccccn3)CC2)cc1	–	–	–	–	–	–
CCCCNC(=O)c1cnc2n(c1=O)CCS2	–	–	–	–	–	–
COc1ccc(NC(=O)c2ccco2)c2ccccc12	–	–	–	–	–	–
CC1CCCCN1C(=O)COc1ccc(S(=O)(=O)N2CCCC2)cc1[N+](=O)[O-] (stereo not given)	·	·	·	11.7µM	·	–
CCOc1ccc(/C=N/Nc2nc(N3CCCC3)nc(N3CCCC3)n2)cc1OC	–	·	–	?	–	10µM
O=C(NCCC1=CCCCC1)c1ccc(Br)o1	28	–	84	–	–	–
C=CCn1c(CCNC(=O)c2cccs2)nnc1SCC(=O)c1ccc(Br)cc1	–	–	–	?	–	·
O=C(Nc1ccc(Br)cn1)c1cccc(-c2cc3ccccc3oc2=O)c1	41	–	49	–	–	–
COC(=O)C1=NNC2C(=O)N(c3ccc(C)cc3)C(=O)C12 (stereo not given)	–	–	–	?	·	–
COC(=O)NC(/C(C(=O)OC)=C(\C)NCc1ccccc1)c1cccs1 (stereo not given)	·	–[12.9 µM]	·	·	·	·
CC(C)c1ccc(NC(=O)CSc2ncccc2C(=O)Oc2cccc([N+](=O)[O-])c2)cc1	46	–	36	?	?	–
Clc1ccccc1Nc1c2c(nc3ncnn13)CCC2	–	–	–	3.3µM	–	12µM
COc1ccc(S(=O)(=O)Nc2ccccc2C(=O)Nc2nc(-c3ccc(F)cc3)cs2)cc1OC	–	–	–	?	–	3.3µM
Cc1cc(Cl)c(S(=O)(=O)N2CCN(c3ccc(F)cc3)CC2)cc1OCC(N)=O	–	–	–	–	–	?
CCNC(=O)COc1ccc(-c2ccccc2)cc1	47	–	60	·	–	–
CCCOc1ccc(C(=O)OCC(=O)NCCc2ccc(OCC)c(OCC)c2)cc1OC	–	·	–	13µM	–	?
Cc1cc2nc(-c3ccc(SCc4ccc(C#N)cc4)nc3)[nH]c2cc1C	–	–	–	7.4µM	–	?
OC(CN1c2ccccc2Sc2ccccc21)Cn1nnc2ccccc21 (stereo not given)	16	–	–	?	–	4.7µM
O=C(Nc1cccc([N+](=O)[O-])c1)Nc1cccc([N+](=O)[O-])c1	–	–	–	?	·	?
C=CCNC(=S)Nc1ccc(C(N)=O)cc1	–	–	–	–	–	–
COc1ccc(NC(=O)Nc2ccc(OC)cc2)cc1	21.9	–	67.4	–	–	·
S=C(NCCc1ccccc1)Nc1ccc(Cl)cc1	53	–	–	–	–	–
c1ccc(-c2noc(C3CCCCC3)n2)nc1	32	–	66	–	–	–
COc1ccc(NC(=O)c2c(NC(=O)CNCC(C)C)sc3c2CCC3)c(OC)c1	–	–	–	–	–	9.3µM
